An excerpt weighted towards active compounds, which were near 1.2% of everything screened.
PKM2 activator – increases activity of human pyruvate kinase M2; P14618; purified PKM2, Kinase-Glo ATP luminescence, activation; response scale: 0% is enzyme alone, no compound; Potency, µM (top dose mostly 57.5 µM), inactives show at the top dose activation, actives largely listed as activators; 0.34% of 260,000 active; AID 1631; also: potency is read from the fitted curve at half-maximal effect; % is scaled to controls: 0 for no effect and ±100 for the full control effect; nearly all actives have a fitted effect of over 55% in size
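Purified hPK-M2 (>95% pure) converted ADP (0.1 mM final) to ATP with 0.5 mM PEP in 50 mM imidazole pH7.2, KCl, MgCl2, Tween 20, BSA; 1 h at room temperature. ATP detected by Kinase-Glo luminescence.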
GLA spleen mod – inhibits or activates alpha-galactosidase in human spleen homogenate. P06280. human spleen homogenate, 4MU-alpha-Gal fluorescence, 40 min. Potency, µM (titrated, usually from 80 µM), for the others: at the top dose activity change, negative = inhibition, most hits filed as inhibitors. 0.008% of 240,000 active. AID 2107;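 also: potency is read from the fitted curve at half-maximal effect; 0% = enzyme with vehicle and -100% = no enzyme basal signal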
Target sequence (P06280 32-429 limits assumed): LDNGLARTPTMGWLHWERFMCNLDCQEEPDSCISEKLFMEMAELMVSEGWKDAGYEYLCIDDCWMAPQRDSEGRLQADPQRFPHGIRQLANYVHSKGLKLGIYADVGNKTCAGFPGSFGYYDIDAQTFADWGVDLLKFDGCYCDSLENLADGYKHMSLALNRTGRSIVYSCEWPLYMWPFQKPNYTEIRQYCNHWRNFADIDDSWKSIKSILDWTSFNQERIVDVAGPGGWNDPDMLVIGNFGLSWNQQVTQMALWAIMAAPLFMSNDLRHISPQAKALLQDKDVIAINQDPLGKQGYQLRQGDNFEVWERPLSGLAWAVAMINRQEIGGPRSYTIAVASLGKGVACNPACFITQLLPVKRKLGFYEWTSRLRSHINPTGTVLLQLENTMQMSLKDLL
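Fluorogenic readout (Ex 365/Em 440 nm) of 4-methylumbelliferone released from 1 mM 4-MU-alpha-galactoside by spleen homogenate, 40 min at 37C, pH 5.0. Data normalized to no-enzyme and enzyme controls; Hill-equation AC50 from compound titrations.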
HTT aggregate – reduces HttQ103-GFP aggregates in PC12 cells. PC12 HttQ103-GFP aggregates, Acumen cytometry, 40 h. Potency, µM (doses to about 46.1 µM), without a hit: at the highest dose activity change, negative = inhibition, most hits filed as inhibitors. 1.1% of 220,000 active. AID 1688; also: potency is read from the fitted curve at half-maximal effect; % is scaled to controls: 0 for no effect and ±100 for the full control effect; nearly all actives have a fitted effect of over 60% in size
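Compounds (qHTS titration) were added to PC12 cells expressing an ecdysone-driven HTT exon 1 Q103–GFP fusion after induction with 100 nM tebufenozide. Aggregate formation was measured as GFP objects in cell lysates.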
GLA inh pH 4.5 – blocks human alpha-galactosidase A at pH 4.5. 230,000 tested, under 10 active. activity change, negative = inhibition, % at 105 µM. purified enzyme, 4-MU-alpha-Gal fluorescence, pH 4.5;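 also: 0% = full activity with enzyme and -100% = basal without enzyme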
HTT ATP protect – Huntington cell model cytoprotection by ATP luminescence; PC12 HTT-Q103 induced, cytoprotection, ATP luminescence, 40 h; Potency, µM (series often up to 56.4 µM), inactives show cytoprotection (ATP increase), hits mostly activators; 0.14% of 230,000 active; AID 1471; also: potency is read from the fitted curve at half-maximal effect; % of control where 0% means no effect; nearly all actives have a fitted effect of over 45% in size
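Compounds were screened for protection of PC12 cells against cell death after tebufenozide induction (100 nM final) of mutant Huntingtin exon 1 (Q103) fused to GFP.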
The depositor's hits bear a star; ? = inconclusive; . = no result shown; [ ] = another dose, or the depositor's remark. Calls follow the shape of the dose curve; as a rule, active = well fitted curve in the direction sought with a large enough effect; inconclusive = small, poorly fitted or top-dose-only effect, or another doubt; inactive = no such curve, though single readings can be large; an effect the other way counts as inactive or inconclusive.

SMILES	PKM2 activator	GLA spleen mod	HTT aggregate	GLA inh pH 4.5	HTT ATP protect
NCCOC[C@H](N)C(=O)O	.	.	.	.	-1.8%[10 µM]
c1ccc([C@H](c2cccc3c2ccc2ccccc23)[C@H](c2ccccc2)c2cccc3c2ccc2ccccc23)cc1	.	.	.	.	-4.7%[10 µM]
CC(C)(CO)NS(=O)(=O)c1ccc2c(c1)C(=NO)c1cc(S(=O)(=O)NC(C)(C)CO)ccc1-2	5.4%	-22.9%	-4.1%[9.22 µM]	-2.9	-19.9%[10 µM]
Clc1cccc(Nc2ncnc3c2cnn3-c2ccccc2)c1	-8.6%	2.5%	22.4µM*	-11.2	7.1%[10 µM]
C=CCc1cccc(/C=N/NC(=O)C(C)Nc2ccc(C)cc2)c1O (configuration not stated)	-3.2%	8.6%	8.91µM*	-4.6	9.0%[10 µM]
C[N+](C)(C)c1ncnc2c1ncn2[C@@H]1CCCCO1	.	.	.	.	10.9%[10 µM]
Cc1nc([N+](=O)[O-])c(Sc2nc3ccccc3[nH]2)n1Cc1ccccc1	8.8%	6.2%	?	-14.3	?
c1csc(Cc2nn3c(-c4ccncc4)nnc3s2)c1	8.9%	2.7%	10µM*	4.6	-17.3%
c1csc(-c2nn3c(-c4ccncc4)nnc3s2)c1	-5.4%	-6.9%	0.5%	1.0	-0.3%[0.074 µM]
COc1ccc(NS(=O)(=O)c2ccc(NS(=O)(=O)c3cccs3)cc2)cc1	-12.0%	.	.	.	.
C=CCCC/C=C(/C)C(OCc1ccc(OC)cc1)C(CC/C=C(\C)C(N)=O)OC (configuration not stated)	.	8.6%[17.5 µM]	.	.	-2.5%[10 µM]
CC(C)OC(=O)NCCOC(=O)Nc1ccc(Cl)c(Cl)c1	-9.5%	-1.0%	7.08µM*	-4.5	25.9%[10 µM]
O=c1cc2oc3cc(O)c(O)cc3c(-c3ccccc3O)c-2cc1O	24.5%	11.6%	-18.6%[9.22 µM]	-29.4	-12.9%[10 µM]
Cn1cccc1C(=O)N1CCC2(CCN(Cc3nccs3)CC2)CC1	.	3.5%	.	.	8.2%
CC(c1ccon1)N(C)Cc1cn(Cc2ccccc2)nc1-c1ccc2c(c1)OCO2 (configuration not stated)	-9.2%	-10.9%	14.1µM*	-15.8	-73.6%
CCOC(=O)Cc1c(C)nc2c(-c3ccc(Cl)cc3)c(C)[nH]n2c1=O	0.3%	6.9%	17.8µM*	-11.4	-67.9%
C=C(C)COc1ccc(-c2[nH]ncc2-c2ccc(Br)cc2)c(O)c1	0.7%	-6.3%	?	-13.7	.
O=[N+]([O-])c1cc(S(=O)(=O)N2CCCC2)ccc1NCCc1ccccc1	3.16µM*	2.5%	0.5%	0.8	.
CC(C)(C)C(=O)Nc1ccc(C(=O)N/N=C/c2ccccc2OC(=O)c2ccccc2)cc1	1.4%	-0.8%	11.2µM*	-1.2	-101.6%
COCCNS(=O)(=O)c1ccc2c(c1)C(=NO)c1cc(S(=O)(=O)NCCOC)ccc1-2	10µM*	3.9%	12.8%[9.22 µM]	-3.9	7.2%[10 µM]
COc1ccccc1N1CCN(C(=O)c2ccc3c(=O)n(Cc4ccco4)c(=S)[nH]c3c2)CC1	1.12µM*	-5.7%	-8.8%	-4.9	-9.5%
O=C1c2cccc(OCc3ccc(F)cc3)c2CCN1Cc1ccc(F)cc1	3.7%	0.9%	20µM*	-4.6	30.5%[10 µM]
CC1CCC(C(C)C)C(OC(=O)C[n+]2cc(-c3ccc(Cl)cc3)n3c2CCCCC3)C1 (configuration not stated)	-4.4%	2.4%	12.6µM*	8.1	3.3%[10 µM]
Cc1ccc(-c2cn(-c3ccccc3)c3[n+]2CCCS3)cc1	-0.4%	-4.2%	1.78µM*	-10.8	-83.5%[10 µM]
Cc1cc(C)c2cccc(N)c2n1	-2.0%	-12.2%	10.3%[9.22 µM]	0.3	3.5%[10 µM]
SMILES	PKM2 activator	GLA spleen mod	HTT aggregate	GLA inh pH 4.5	HTT ATP protect
CCn1c(N)c(C(=O)NCc2ccc3c(c2)OCO3)sc1=S	5.01µM*	2.5%	-8.8%	-4.9	-12.6%[0.074 µM]
COc1ccc(N/N=C(/C(N)=O)C2=NC(C)(C)Cc3ccccc32)cc1	-13.3%	1.9%	10µM*	-17.1	-8.1%[10 µM]
O=C(NC1CC1)C1=C[C@@H](c2csc3ccccc23)C[C@@H](OCCCCO)O1	14.1µM*	5.4%	4.8%[9.22 µM]	2.1	-0.6%[10 µM]
Cc1ccc(S(=O)(=O)Oc2ccc(N=Nc3ccc(-c4ccc(N=Nc5c(O)ccc6cc(S(=O)(=O)O)cc(S(=O)(=O)O)c56)c(C)c4)cc3C)cc2)cc1	.	8.8%	.	.	-81.5%
CN(Cc1ccco1)c1nc(-c2cccc(C#N)c2)nc2ccccc12	.	0.3%	.	-0.9	4.5%
Cc1cc(=O)n2c3c(sc2n1)C(=O)N(Cc1ccccc1)C3=O	28.2µM*	-1.3%	6.6%	-2.5	-36.2%

Bioassay records from PubChem.
